PubChem BioAssay
Inconclusive results are not listed. Active and inactive are the calls of the source. Unless noted, the limit is not given here; nearly all actives have AC50 up to about 30 µM.

Assay: viability loss in pontine glioma line – cell-based, SU-DIPG-IV, MIPE4.0, CellTiter-Glo, qHTS, dose response (AID 1347063);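 also: compound exposure lasted 48 hours before the viability readout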
Details: CellTiter-Glo ATP luminescence

Structure (SMILES)	outcome	AC50
OC[C@H]1O[C@@H](OCCc2ccc(O)cc2)[C@H](O)[C@@H](O)[C@@H]1O	inactive	–
CN(C)CCCNC(=O)c1ccc(-c2cc(O)c3ncccc3c2)cc1	inactive	–
CC(C)(C)COc1ccc(-n2cc(C(=O)O)cn2)cc1C#N	inactive	–
Nc1nc(F)nc2c1ncn2[C@@H]1O[C@H](CO)[C@@H](O)[C@H]1O	–	0.264 µM (active)
Clc1cccc(-c2nnnn2Cc2cccnc2)c1Cl	inactive	–
CCC(C)CCCCC(=O)N[C@@H](CCN)C(=O)NC(C(=O)N[C@H](CCN)C(=O)N[C@@H]1CCNC(=O)C([C@@H](C)O)NC(=O)[C@@H](CCN)NC(=O)[C@@H](CCN)NC(=O)[C@@H](CC(C)C)NC(=O)[C@H](Cc2ccccc2)NC(=O)[C@H](CCN)NC1=O)[C@@H](C)O (some centres undefined)	inactive	–
CNC(=O)c1ccc(Nc2cc(Nc3ccccc3S(=O)(=O)C(C)C)c3cc[nH]c3n2)nc1	–	11.8 µM (active)

Assay: viability loss in pontine glioma line – cell-based, SU-DIPG-XIII, MIPE5.0, CellTiter-Glo, qHTS, dose response (AID 1347064; cut-off not given, nearly all actives have AC50 up to about 23 µM)
Details: CellTiter-Glo ATP luminescence

Structure (SMILES)	outcome
O=C(O)c1cc(O)c2c(c1)C(=O)c1cccc(O)c1C2=O	inactive
Cc1nc2c([nH]1)CCN(C(=O)c1ccc(NC(=O)c3ccccc3-c3ccccc3)cc1)c1ccccc1-2	inactive
CC(C)(C)OC(=O)N[C@H]1CCCCC/C=C\[C@@H]2C[C@@]2(C(=O)NS(=O)(=O)C2CC2)NC(=O)[C@@H]2C[C@@H](OC(=O)N3Cc4cccc(F)c4C3)CN2C1=O	inactive
C=C1C[C@@]2(O)O[C@@]3(C[C@H]2C(C)C)[C@@H](C)CC[C@@H]13	inactive

Assay: viability loss in pontine glioma line – cell-based, SU-DIPG-XXV, MIPE5.0, CellTiter-Glo, qHTS, dose response (AID 1347065; cut-off not given, nearly all actives have AC50 up to about 26 µM;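 also: cells exposed to compound for 48 hours before ATP readout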)
Details: CellTiter-Glo ATP luminescence

Structure (SMILES)	AC50	outcome
C=C1/C(=C\C=C2/CCC[C@]3(C)[C@@H]([C@H](C)/C=C/[C@H](C)C(C)C)CC[C@@H]23)C[C@@H](O)C[C@@H]1O	18.6 µM (active)	–
COc1ccc(CC2SC(=O)NC2=O)cc1C(=O)NCc1ccc(C(F)(F)F)cc1 (centres undefined)	–	inactive
C/C(=C\C(=O)Nc1ccccc1C(=O)O)c1ccc2ccccc2c1	–	inactive
Nc1n[nH]c2nnc(-c3c(-c4ccccc4)nn4ccccc34)cc12	–	inactive
CCCCCNC(=O)N1CCC(CN(Cc2ccc(Cl)cc2)Cc2ccc([N+](=O)[O-])s2)C1 (centres undefined)	29.5 µM (active)	–
CC1COC2(CCN(c3nc(=O)c4cc(C(F)(F)F)cc([N+](=O)[O-])c4s3)CC2)O1 (centres undefined)	–	inactive
CCCCCCCCCCCCCC(=O)N[C@H](CO)[C@H](O)c1ccc([N+](=O)[O-])cc1	18.6 µM (active)	–
C[C@]12CC[C@H](O)CC1=CCC1C2CC[C@]2(C)C(n3cnc4ccccc43)=CCC12 (some centres undefined)	20.9 µM (active)	–
c1nc2nc(Nc3ccc(N4CCOCC4)cc3)nc(NC3CCCCC3)c2[nH]1	2.09 µM (active)	–
Cc1ccnc(NS(=O)(=O)c2ccc(NC(=O)Nc3ccc(S(=O)(=O)Nc4nccc(C)n4)cc3)cc2)n1	–	inactive
CN(C)CCCNC(=O)c1ccc(-c2cc(O)c3ncccc3c2)cc1	–	inactive
CC(C)(C)COc1ccc(-n2cc(C(=O)O)cn2)cc1C#N	–	inactive
CCC(C)CCCCC(=O)N[C@@H](CCN)C(=O)NC(C(=O)N[C@H](CCN)C(=O)N[C@@H]1CCNC(=O)C([C@@H](C)O)NC(=O)[C@@H](CCN)NC(=O)[C@@H](CCN)NC(=O)[C@@H](CC(C)C)NC(=O)[C@H](Cc2ccccc2)NC(=O)[C@H](CCN)NC1=O)[C@@H](C)O (some centres undefined)	–	inactive

Assay: growth inhibition of DIPG cells – cell-based, MIPE4.0 library, CellTiter-Glo luminescence, qHTS (AID 1347066);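 also: cells exposed to compound for 48 hours before readout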
Details: SU-DIPG-VI viability, CellTiter-Glo ATP luminescence

Structure (SMILES)	outcome	AC50
CN(N=O)C(=O)N[C@H]1C(O)OC(CO)[C@@H](O)[C@@H]1O (some centres undefined)	inactive	–
Cc1nc2c([nH]1)CCN(C(=O)c1ccc(NC(=O)c3ccccc3-c3ccccc3)cc1)c1ccccc1-2	inactive	–
C=C1/C(=C\C=C2/CCC[C@]3(C)[C@@H]([C@H](C)/C=C/[C@H](C)C(C)C)CC[C@@H]23)C[C@@H](O)C[C@@H]1O	–	23.5 µM (active)
CCC(CC)[C@H](NC(C)=O)[C@@H]1[C@H](O)[C@@H](C(=O)O)C[C@H]1N=C(N)N	inactive	–
CN(C)c1nc(Cc2ccc(NC(=O)c3ccc(C(F)(F)F)cc3)cc2)nc(N(C)C)c1CC(=O)O	inactive	–
Nc1ccn([C@H]2CS[C@@H](CO)O2)c(=O)n1	inactive	–
C1=C/COCc2cc(ccc2OCCN2CCCC2)Nc2nccc(n2)-c2cccc(c2)OCC/1	–	5.26 µM (active)
COc1ccc(CC2SC(=O)NC2=O)cc1C(=O)NCc1ccc(C(F)(F)F)cc1 (centres undefined)	inactive	–
Cc1cc(-c2nnc3n2CCCCC3)c(C)n1-c1ccccc1	inactive	–
CN1[C@@H]2CC(OC(=O)[C@@H](CO)c3ccccc3)C[C@H]1[C@H]1O[C@H]12 (some centres undefined)	inactive	–
CC(C)C(=O)Oc1ccc(CO)cc1[C@H](CCN(C(C)C)C(C)C)c1ccccc1	inactive	–
C/C(=C\C(=O)Nc1ccccc1C(=O)O)c1ccc2ccccc2c1	inactive	–
CCC[C@H]1C[C@H](C(=O)N[C@@H]([C@@H]2O[C@@H](SC)[C@@H](O)[C@@H](O)[C@H]2O)[C@H](C)Cl)N(C)C1	inactive	–
CC[C@H]1OC(=O)[C@H](C)[C@@H](O[C@H]2C[C@@](C)(OC)[C@@H](O)[C@H](C)O2)[C@H](C)[C@@H](O[C@@H]2O[C@@H](C)C[C@H](N(C)C)[C@H]2O)[C@](C)(O)C[C@@H](C)C(=O)[C@H](C)[C@@H](O)[C@]1(C)O	inactive	–
Nc1n[nH]c2nnc(-c3c(-c4ccccc4)nn4ccccc34)cc12	–	2.96 µM (active)
O=C(O)C1=NC(C(=O)O)CC(/C=C/N2c3cc(O)c(OC4OC(CO)C(O)C(O)C4O)cc3CC2C(=O)O)=C1 (centres undefined)	inactive	–
CN[C@H]1[C@H](O[C@@H]2[C@H](O[C@@H]3[C@@H](O)[C@@H](O)[C@@H](N=C(N)N)[C@@H](O)[C@H]3N=C(N)N)O[C@H](C)[C@@]2(O)C=O)O[C@@H](CO)[C@@H](O)[C@H]1O	inactive	–
CNc1ccc(C(=O)Oc2cc(ON[N+](=O)N(C)C)c([N+](=O)[O-])cc2C#N)cc1	inactive	–

Structure (SMILES)	outcome	AC50
CC(C)(C)OC(=O)N[C@H]1CCCCC/C=C\[C@@H]2C[C@@]2(C(=O)NS(=O)(=O)C2CC2)NC(=O)[C@@H]2C[C@@H](OC(=O)N3Cc4cccc(F)c4C3)CN2C1=O	inactive	–
CC(=O)N1CCN(c2ccc(OCc3nn(C)c(C)c3-c3cccc4c(CCCOc5cccc6ccccc56)c(C(=O)O)n(Cc5cccnc5)c34)cc2)CC1	–	1.48 µM (active)
O=C(NNC(=O)c1ccc(CNS(=O)(=O)c2ccc(F)c(Cl)c2)cc1)c1ccccc1	inactive	–
CC1COC2(CCN(c3nc(=O)c4cc(C(F)(F)F)cc([N+](=O)[O-])c4s3)CC2)O1 (centres undefined)	inactive	–
Cc1nnc(C(C)C)n1C1C[C@H]2CC[C@@H](C1)N2CC[C@H](NC(=O)C1CCC(F)(F)CC1)c1ccccc1 (some centres undefined)	inactive	–
C=C1C[C@@]2(O)O[C@@]3(C[C@H]2C(C)C)[C@@H](C)CC[C@@H]13	inactive	–
C[C@H](NCc1ccc2c(c1)nc(NC(=O)c1ccc(-c3cn[nH]c3)s1)n2CCc1ccccc1)C(C)(C)C	–	5.26 µM (active)
C[C@H](NCc1ccc(OCc2cccc(F)c2)cc1)C(N)=O	–	14.8 µM (active)
CO/N=C(/C(=O)N[C@@H]1C(=O)N2C(C(=O)O)=C(Cn3ccc(=N)n3CCO)CS[C@H]12)c1csc(N)n1	inactive	–
c1nc2nc(Nc3ccc(N4CCOCC4)cc3)nc(NC3CCCCC3)c2[nH]1	–	8.33 µM (active)
Cc1ccnc(NS(=O)(=O)c2ccc(NC(=O)Nc3ccc(S(=O)(=O)Nc4nccc(C)n4)cc3)cc2)n1	inactive	–
OC[C@H]1O[C@@H](OCCc2ccc(O)cc2)[C@H](O)[C@@H](O)[C@@H]1O	inactive	–
CC(C)(C)COc1ccc(-n2cc(C(=O)O)cn2)cc1C#N	inactive	–
Nc1nc(F)nc2c1ncn2[C@@H]1O[C@H](CO)[C@@H](O)[C@H]1O	–	0.833 µM (active)
Clc1cccc(-c2nnnn2Cc2cccnc2)c1Cl	inactive	–
CCC(C)CCCCC(=O)N[C@@H](CCN)C(=O)NC(C(=O)N[C@H](CCN)C(=O)N[C@@H]1CCNC(=O)C([C@@H](C)O)NC(=O)[C@@H](CCN)NC(=O)[C@@H](CCN)NC(=O)[C@@H](CC(C)C)NC(=O)[C@H](Cc2ccccc2)NC(=O)[C@H](CCN)NC1=O)[C@@H](C)O (some centres undefined)	inactive	–
CNC(=O)c1ccc(Nc2cc(Nc3ccccc3S(=O)(=O)C(C)C)c3cc[nH]c3n2)nc1	–	16.6 µM (active)
